According to PubChem BioAssay AID2567 (National Center for Advancing Translational Sciences (NCATS), 2010):
Records with an inconclusive call do not appear. A call without a number means that no potency is given here. The source made the active and inactive calls. Calls come from the whole dose curve; as a rule, active = well fitted antagonist curve with a large enough effect in the main read-out, with a control signal flat; inconclusive = small, poorly fitted or top-dose-only effect; inactive = no such curve, though single readings can be large or run the other way.

molecular target: Neuropeptide S receptor (Homo sapiens) (UniProt Q6W5P4); experiment: Confirmation Concentration-Response Assay for Antagonists of the Neuropeptide S Receptor: Calcium Signal Transduction, SAR for Probe; conditions: CHO-NPSR cells, NPS-induced calcium fluorescence, FDSS; series mostly up to 19.3 µM
Sequence (Q6W5P4 whole entry, looked up): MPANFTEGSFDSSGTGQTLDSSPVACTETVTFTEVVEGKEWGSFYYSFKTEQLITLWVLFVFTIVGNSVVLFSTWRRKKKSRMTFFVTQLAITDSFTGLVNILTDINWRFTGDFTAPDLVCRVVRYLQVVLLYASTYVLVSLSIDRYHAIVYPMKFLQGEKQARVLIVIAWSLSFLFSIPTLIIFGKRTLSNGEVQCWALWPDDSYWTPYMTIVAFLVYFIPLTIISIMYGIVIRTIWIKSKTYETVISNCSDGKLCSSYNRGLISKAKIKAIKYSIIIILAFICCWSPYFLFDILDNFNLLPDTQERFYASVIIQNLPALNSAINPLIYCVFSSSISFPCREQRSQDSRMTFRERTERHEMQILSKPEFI
From the text: NIH Chemical Genomics Center [NCGC] NIH Molecular Libraries Probe Production centers Network [MLPCN] MLPCN Grant: X01-DA026210-01 Assay Submitter (PI): Heilig, Markus Alexander NCGC Assay Overview: Neuropeptide S receptor (NPSR), previously known as GPR154, is a recently de-orphanized G protein coupled receptor. Its endogenous ligand is the 20 amino acids peptide Neuropeptide S (NPS). […] NPS and its receptor are found in various tissues. Specifically they are highly expressed in brain areas that have been implicated in modulation of arousal, stress and anxiety. Central administration of NPS in mice produces an unusual profile of activity by inducing wakefulness and arousal, while at the same time suppressing anxiety. Therefore, NPSR may represent a novel drug target for the treatment of sleep and anxiety disorders. To identify NPSR antagonists, we developed a cell-based assay with transfected NPS receptor. NPS can stimulate the production of cAMP as well as release intracellular calcium in Chinese hamster ovary cells stably expressing NPS receptor. This change in intracellular calcium can be detected using a calcium indicator dye on a calcium imaging plate reader system (FDSS).
NCGC Assay Protocol Summary: A Chinese hamster ovary (CHO) cell line stably expressing the NPS receptor (CHO-NPSR) was obtained from Dr. Heilig lab at NIAAA and maintained in F-12 Kaighn's media (Invitrogen, Carlsbad, CA, 21127) supplemented with 10 % FBS, 100 units/ml penicillin, 100 ug/ml streptomycin and 250 ug/ml geneticin at 37C, 5% CO2 in a humidified atmosphere. Before the assay, aliquots of cells were frozen and stored at -135C. The assay was performed on a FDSS-7000 kinetic plate reader in 1536-well format. For both agonist (1-220s) and antagonist (221-400s) phases, the maximums of kinetic fluorescence responses were converted separately into text files using the instrument's software data export utility. Data for agonist response were normalized to the controls for basal activity (DMSO only) and 100% activation (NPS). […] AC50 values were determined from concentration-response data modeled with the standard Hill equation. NPS 1536-well FDSS assay protocol: (1) Frozen CHO-NPSR cells were thaw, washed once with fresh media and resuspended in F-12 Kaighn's media supplemented with 10 % FBS, 100 units/ml penicillin and 100 ug/ml streptomycin. Cells were plated at 3 ul/well (1200 cells) to black, clear-bottom, tissue-culture treated 1536-well plates, and then cultured at 37C, 5 % CO2 for 16 to 30 hours. (2) Add 3 ul of calcium dye (from High Performance PBX Calcium Assay Kit, BD Biosciences). The calcium dye was prepared according to the manufactory's instruction. (3) Incubation at 37C, 5 % CO2 for 60 to 120 min. (4) Load plates to FDSS-7000. The following steps were performed on FDSS-7000. (5) Record fluorescent background (Ex 480 nm, Em 520-560 nm) for 10 s. (6) Add 23 nl/well of compound in DMSO solution. The final titration for each compound was between 0.6 nM and 46 uM. Record agonist response for 210 s. (7) Add 2 ul of stimulation reagent (1X HBSS buffer, 0.1% BSA, 60 nM NPS). Record antagonist response for 140 s. Keywords: MLSMR, MLPCN, NIH Roadmap, qHTS, NCGC, NPS, Neuropeptide S Antagonists

SMILES | Potency
COc1ccc(C2c3ccc(OCc4ccccc4)cc3Oc3ncn(CCN4CCOCC4)c(=N)c32)cc1OC (stereo not given) | inactive
COc1ccc(C2c3c(nc(CCCc4ccccc4)[nH]c3=O)Oc3ccc4ccccc4c32)cc1OC (stereo not given) | inactive
CCC(C)(CCN1CCOCC1)N(Cc1cc2ccccc2n(C)c1=O)C(=O)C1CCCCC1 (stereo not given) | 0.11 µM (active)
Cc1oc2c(c1C(=O)NCc1cccnc1)C(=O)c1ccccc1C2=O | inactive
CCCCOc1ccc(OCCCN2CCOCC2)cc1 | inactive
COc1ccc(C2c3c(N)nc(CCCc4ccccc4)nc3Oc3ccc4ccccc4c32)cc1OC (stereo not given) | inactive
c1ccc(P(c2ccccc2)c2cnc3ccccn23)cc1 | 11 µM (active)
Cc1c(P(=S)(c2ccccc2)c2ccccc2)c2ccccc2n1Cc1ccccc1 | inactive
Cc1cc(C)n(-c2nc(NC(C)C)nc(NC(C)C)n2)n1 | inactive
Cc1cc2nc3ccc(=[N+](C)C)cc-3sc2cc1N | inactive
N=C1c2ccccc2CN1c1ccc(N2CCOCC2)c(S(=O)(=O)Nc2ccc(Cl)cc2)c1 | 1.41 µM (active)
COc1ccc(C2c3ccc4ccccc4c3Oc3ncn(CCN4CCOCC4)c(=N)c32)cc1OC (stereo not given) | 8.74 µM (active)
COc1ccc(C2c3c(nc(CCc4ccccc4)[nH]c3=O)Oc3ccc4ccccc4c32)cc1OC (stereo not given) | inactive
COc1ccc2c(c1)Oc1ncn(CCN3CCOCC3)c(=N)c1C2c1ccc(OC)c(OC)c1 (stereo not given) | 11 µM (active)
COc1cccc(C2c3c(ncn(-c4ccccc4C)c3=N)Oc3ccc4ccccc4c32)c1 (stereo not given) | 5.52 µM (active)
COc1cccc(C2c3c(ncn(-c4ccc(F)cc4)c3=N)Oc3ccc4ccccc4c32)c1 (stereo not given) | 3.48 µM (active)
COC(=O)c1ccc(C(=O)OC)c(NC(=O)CSc2cccc[n+]2[O-])c1 | inactive
O=C(/C=C/c1ccco1)NC(=S)Nc1nc(-c2ccc3ccccc3c2)cs1 | inactive
O=[N+]([O-])c1ccc(-c2nc(C(Cl)Cl)c3ccccc3n2)cc1 | inactive
CC1(C)O[C@@H]2C[C@H]3[C@@H]4C[C@H](F)C5=CC(=O)CC[C@]5(C)[C@H]4[C@@H](O)C[C@]3(C)[C@]2(C(=O)CO)O1 | inactive

SMILES | Potency
CCOC(=O)c1cnc(-n2nc(C)cc2C)nc1Nc1ccc(C)cc1 | inactive
CC(=O)c1sc(N/N=C\c2ccccc2O)nc1C | 1.12 µM (active)
COc1ccc(C2c3c(ncn(CCc4ccccc4)c3=N)Oc3ccc4ccccc4c32)cc1OC (stereo not given) | inactive
COc1cccc(C2c3c(ncn(Cc4cccs4)c3=N)Oc3ccc4ccccc4c32)c1 (stereo not given) | 3.48 µM (active)
COc1cc(/C=C2\SC(c3ccc(C)cc3)=NC2=O)cc(OC)c1O | inactive
COc1ccc(C2c3c(ncn(Cc4ccccc4)c3=N)Oc3ccc4ccccc4c32)cc1OC (stereo not given) | 1.39 µM (active)
CCOC(=O)c1cnc(-n2nc(C)cc2C)nc1NC1CCCC1 | 2.82 µM (active)
COc1cccc(C2c3c(ncn(-c4cccc(Cl)c4)c3=N)Oc3ccc4ccccc4c32)c1 (stereo not given) | 8.74 µM (active)
Cc1ccc(NC(=S)NNC(C)(C)C)cc1 | inactive
S=C(Nc1ccccc1)Nc1nccs1 | inactive
COc1ccc(C2c3c(N)nc(CCc4ccccc4)nc3Oc3ccc4ccccc4c32)cc1OC (stereo not given) | inactive
COc1cccc(C2c3c(ncn(-c4ccccc4SC)c3=N)Oc3ccc4ccccc4c32)c1 (stereo not given) | 0.438 µM (active)
COc1ccc(C2c3c(N)nc(Cc4ccccc4)nc3Oc3ccc4ccccc4c32)cc1OC (stereo not given) | inactive
COc1cccc(C2c3c(ncn(-c4ccc5c(c4)OCO5)c3=N)Oc3ccc4ccccc4c32)c1 (stereo not given) | 0.552 µM (active)
CC(=O)c1sc(-c2ccccc2)cc1NS(=O)(=O)c1ccccc1 | inactive
CC1(C)Cc2c(c(N3CCOCC3)nc3sc4c(NCC5CCCO5)nnnc4c23)CS1 (stereo not given) | inactive
CN(C)C(=S)N=Nc1[nH]c2ccccc2c1O | inactive
COc1ccc(-n2cnc3c(c2=N)C(c2cccc(OC)c2)c2c(ccc4ccccc24)O3)cc1 (stereo not given) | 4.38 µM (active)
COc1cccc(C2c3c(ncn(-c4ccccn4)c3=N)Oc3ccc4ccccc4c32)c1 (stereo not given) | 5.52 µM (active)
COc1cccc(C2c3c(ncn(-c4cccc(F)c4)c3=N)Oc3ccc4ccccc4c32)c1 (stereo not given) | 0.22 µM (active)
